# Measurements: article PMC7862700, “An all-to-all approach to the identification of sequence-specific readers for epigenetic DNA modifications on cytosine”
# How the values were obtained:
# Assay in all cases: DAPPL (digital affinity profiling via proximity ligation, sequencing); 10 mM Tris-HCl pH 7.5, 50 mM NaCl, 1 mM DTT, 4% glycerol, room temperature, 30 min; GST-TFs on glutathione beads, 16-mer random dsDNA library, 0.1% formaldehyde crosslink after washing; high values mean tight binding
# [1] = biological target: T1, FEV (Homo sapiens, UniProt Q99581 1-238); conditions: protein: recombinant; tags: N-terminal GST; dsDNA, one strand shown
# T1 sequence: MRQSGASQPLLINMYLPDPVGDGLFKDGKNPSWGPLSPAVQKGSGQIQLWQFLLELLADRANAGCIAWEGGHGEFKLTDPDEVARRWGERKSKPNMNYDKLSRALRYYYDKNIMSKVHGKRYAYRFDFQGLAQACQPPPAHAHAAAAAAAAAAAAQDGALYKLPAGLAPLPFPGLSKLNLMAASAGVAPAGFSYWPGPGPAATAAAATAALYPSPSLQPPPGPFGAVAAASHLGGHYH
# Method in brief: (§1)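 Pools were built from human transcription factors expressed in yeast as GST fusions, captured on glutathione beads and DNA-barcoded, along with a tag-only sample. Incubation with 200 nmole of a 16-mer random double-stranded DNA library lasted 30 min at room temperature in Tris/NaCl/DTT/glycerol buffer, and was followed by washing, 0.1% formaldehyde crosslinking, proximity ligation, PCR amplification and Illumina NextSeq500 sequencing. Binding signal is the quotient of each hexamer's read frequency for a factor and its frequency for the tag-only sample.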
# [2] = biological target: ETV5 (Homo sapiens, UniProt P41161 1-510); conditions: protein: recombinant; tags: N-terminal GST; dsDNA, one strand shown
# Sequence of ETV5 (P41161 whole entry): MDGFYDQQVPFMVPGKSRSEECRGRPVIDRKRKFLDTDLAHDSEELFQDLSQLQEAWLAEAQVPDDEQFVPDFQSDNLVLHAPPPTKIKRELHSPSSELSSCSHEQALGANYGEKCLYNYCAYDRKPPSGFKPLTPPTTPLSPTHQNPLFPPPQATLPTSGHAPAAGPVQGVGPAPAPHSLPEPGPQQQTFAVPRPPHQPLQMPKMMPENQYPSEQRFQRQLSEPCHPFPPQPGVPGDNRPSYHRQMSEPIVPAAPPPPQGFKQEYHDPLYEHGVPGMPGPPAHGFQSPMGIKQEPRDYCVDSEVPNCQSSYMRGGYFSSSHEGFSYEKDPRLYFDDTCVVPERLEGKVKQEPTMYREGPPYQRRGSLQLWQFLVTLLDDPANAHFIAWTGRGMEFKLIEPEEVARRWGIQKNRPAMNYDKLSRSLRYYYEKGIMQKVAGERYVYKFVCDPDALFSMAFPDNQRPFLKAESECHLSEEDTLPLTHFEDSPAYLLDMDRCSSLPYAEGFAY
# Method in brief: as §1
# [3] = biological target: HSF1 (Homo sapiens, UniProt Q00613 1-529); conditions: protein: recombinant; tags: N-terminal GST; chain copies: 3; dsDNA, one strand shown
# Sequence of HSF1 (Q00613 whole entry): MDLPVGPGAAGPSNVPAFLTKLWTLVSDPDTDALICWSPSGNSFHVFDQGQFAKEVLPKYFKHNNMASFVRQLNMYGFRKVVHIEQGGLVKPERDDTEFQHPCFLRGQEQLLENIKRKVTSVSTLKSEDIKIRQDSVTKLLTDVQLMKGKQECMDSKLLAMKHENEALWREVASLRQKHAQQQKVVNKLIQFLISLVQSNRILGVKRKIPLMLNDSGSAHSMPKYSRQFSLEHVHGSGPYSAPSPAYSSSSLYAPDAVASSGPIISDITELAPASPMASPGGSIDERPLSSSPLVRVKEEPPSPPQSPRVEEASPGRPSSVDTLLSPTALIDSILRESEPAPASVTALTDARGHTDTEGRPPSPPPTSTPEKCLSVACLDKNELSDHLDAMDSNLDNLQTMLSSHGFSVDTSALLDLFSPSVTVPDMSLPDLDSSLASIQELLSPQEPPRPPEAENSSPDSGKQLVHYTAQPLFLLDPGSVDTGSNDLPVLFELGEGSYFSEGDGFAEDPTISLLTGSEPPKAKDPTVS
# Method in brief: as §1
# [4] = biological target: T2, SPIC (Homo sapiens, UniProt Q8N5J4 1-248); conditions: protein: recombinant; tags: N-terminal GST; dsDNA, one strand shown
# T2 sequence: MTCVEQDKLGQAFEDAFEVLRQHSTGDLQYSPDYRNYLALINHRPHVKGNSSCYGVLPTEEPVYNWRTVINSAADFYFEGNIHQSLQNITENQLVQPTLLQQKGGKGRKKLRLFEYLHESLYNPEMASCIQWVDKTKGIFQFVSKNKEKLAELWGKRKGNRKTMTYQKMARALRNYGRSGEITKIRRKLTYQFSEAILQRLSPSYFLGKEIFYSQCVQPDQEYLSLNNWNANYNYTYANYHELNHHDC
# Method in brief: as §1
# [5] = biological target: ELF4 (Homo sapiens, UniProt Q99607 1-663); conditions: protein: recombinant; tags: N-terminal GST; dsDNA, one strand shown
# Sequence of ELF4 (Q99607 whole entry): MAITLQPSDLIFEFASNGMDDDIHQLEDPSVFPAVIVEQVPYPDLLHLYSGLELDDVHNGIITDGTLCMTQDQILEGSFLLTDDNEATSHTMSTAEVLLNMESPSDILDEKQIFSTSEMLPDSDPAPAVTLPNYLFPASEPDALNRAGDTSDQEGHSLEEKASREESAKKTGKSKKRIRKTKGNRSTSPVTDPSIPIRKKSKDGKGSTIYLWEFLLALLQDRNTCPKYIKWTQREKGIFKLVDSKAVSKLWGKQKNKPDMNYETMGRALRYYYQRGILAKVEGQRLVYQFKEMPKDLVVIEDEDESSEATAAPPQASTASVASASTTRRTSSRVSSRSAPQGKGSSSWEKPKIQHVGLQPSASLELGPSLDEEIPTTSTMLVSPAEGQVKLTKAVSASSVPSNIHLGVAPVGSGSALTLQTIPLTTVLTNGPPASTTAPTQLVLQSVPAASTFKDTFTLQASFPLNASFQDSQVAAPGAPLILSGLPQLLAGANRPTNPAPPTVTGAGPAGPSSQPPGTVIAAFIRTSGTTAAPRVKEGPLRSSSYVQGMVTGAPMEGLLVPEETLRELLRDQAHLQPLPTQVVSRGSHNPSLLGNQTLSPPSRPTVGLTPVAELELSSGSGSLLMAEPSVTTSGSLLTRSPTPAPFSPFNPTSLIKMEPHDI
# Method in brief: as §1
# [6] = biological target: T3, ELK4 (Homo sapiens, UniProt P28324-2 1-405); conditions: protein: recombinant; tags: N-terminal GST; dsDNA, one strand shown
# T3 sequence: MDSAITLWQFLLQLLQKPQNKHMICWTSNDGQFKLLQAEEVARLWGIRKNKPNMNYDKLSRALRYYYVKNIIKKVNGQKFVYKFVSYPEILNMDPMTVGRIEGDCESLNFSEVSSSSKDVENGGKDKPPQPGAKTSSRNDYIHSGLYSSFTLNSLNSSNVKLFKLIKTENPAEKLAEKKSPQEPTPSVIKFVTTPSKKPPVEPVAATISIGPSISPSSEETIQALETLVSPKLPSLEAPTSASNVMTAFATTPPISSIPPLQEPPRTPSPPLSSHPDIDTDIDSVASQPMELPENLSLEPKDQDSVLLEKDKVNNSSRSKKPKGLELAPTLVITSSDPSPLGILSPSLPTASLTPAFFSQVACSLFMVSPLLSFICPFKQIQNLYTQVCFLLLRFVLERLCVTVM
# Method in brief: as §1
# [7] = biological target: T4, ETV2 (Homo sapiens, UniProt O00321 1-342); conditions: protein: recombinant; tags: N-terminal GST; dsDNA, one strand shown
# T4 sequence: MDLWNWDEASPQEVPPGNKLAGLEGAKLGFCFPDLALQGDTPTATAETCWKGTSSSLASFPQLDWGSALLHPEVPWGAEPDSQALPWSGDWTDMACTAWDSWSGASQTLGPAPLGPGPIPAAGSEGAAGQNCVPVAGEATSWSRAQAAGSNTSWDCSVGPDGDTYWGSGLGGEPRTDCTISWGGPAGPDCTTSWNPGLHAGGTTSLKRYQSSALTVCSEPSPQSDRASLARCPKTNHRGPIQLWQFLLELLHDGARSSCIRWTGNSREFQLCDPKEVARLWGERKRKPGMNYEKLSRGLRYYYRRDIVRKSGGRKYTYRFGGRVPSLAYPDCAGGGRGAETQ
# Method in brief: as §1
# [8] = biological target: T5, ELF3 (Homo sapiens, UniProt P78545 1-371); conditions: protein: recombinant; tags: N-terminal GST; dsDNA, one strand shown
# T5 sequence: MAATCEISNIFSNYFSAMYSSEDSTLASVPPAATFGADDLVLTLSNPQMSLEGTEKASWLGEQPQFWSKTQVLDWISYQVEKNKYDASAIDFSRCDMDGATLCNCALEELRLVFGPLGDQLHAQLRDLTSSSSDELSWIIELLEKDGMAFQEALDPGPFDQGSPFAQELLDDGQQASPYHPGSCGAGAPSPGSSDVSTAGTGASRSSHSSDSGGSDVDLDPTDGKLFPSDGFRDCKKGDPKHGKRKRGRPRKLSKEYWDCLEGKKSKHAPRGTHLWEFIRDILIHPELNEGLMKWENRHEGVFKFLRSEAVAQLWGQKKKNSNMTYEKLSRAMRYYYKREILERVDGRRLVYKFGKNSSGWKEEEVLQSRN
# Method in brief: as §1
# [9] = biological target: CRX (Homo sapiens, UniProt O43186 1-299); conditions: protein: recombinant; tags: N-terminal GST; dsDNA, one strand shown
# Sequence of CRX (O43186 whole entry): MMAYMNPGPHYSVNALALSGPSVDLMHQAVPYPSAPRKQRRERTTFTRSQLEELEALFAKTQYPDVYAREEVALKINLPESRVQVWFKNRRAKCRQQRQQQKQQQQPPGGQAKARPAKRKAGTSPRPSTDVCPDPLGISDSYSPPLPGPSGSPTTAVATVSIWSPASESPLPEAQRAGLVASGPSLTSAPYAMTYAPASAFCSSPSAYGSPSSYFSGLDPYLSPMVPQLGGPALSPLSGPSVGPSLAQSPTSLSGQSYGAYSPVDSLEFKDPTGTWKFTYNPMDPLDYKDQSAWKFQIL
# Method in brief: as §1
# [10] = biological target: ETV1 (Homo sapiens, UniProt P50549 1-477); conditions: protein: recombinant; tags: N-terminal GST; dsDNA, one strand shown
# Sequence of ETV1 (P50549 whole entry): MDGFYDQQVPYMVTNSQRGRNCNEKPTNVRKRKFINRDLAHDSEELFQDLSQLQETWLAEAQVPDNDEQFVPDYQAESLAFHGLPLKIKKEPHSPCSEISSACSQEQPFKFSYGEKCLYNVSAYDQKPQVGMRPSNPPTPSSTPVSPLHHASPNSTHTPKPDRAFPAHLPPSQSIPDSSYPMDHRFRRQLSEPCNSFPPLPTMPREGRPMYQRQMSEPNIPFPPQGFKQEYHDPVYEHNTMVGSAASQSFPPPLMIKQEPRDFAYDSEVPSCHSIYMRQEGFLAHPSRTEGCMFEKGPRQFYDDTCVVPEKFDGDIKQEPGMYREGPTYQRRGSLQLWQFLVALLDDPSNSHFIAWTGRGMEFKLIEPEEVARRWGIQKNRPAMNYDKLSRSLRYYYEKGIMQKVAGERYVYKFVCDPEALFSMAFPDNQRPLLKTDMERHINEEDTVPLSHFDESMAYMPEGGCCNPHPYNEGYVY
# Method in brief: as §1
# [11] = biological target: T6, ERF (Homo sapiens, UniProt P50548 1-548); conditions: protein: recombinant; tags: N-terminal GST; dsDNA, one strand shown
# T6 sequence: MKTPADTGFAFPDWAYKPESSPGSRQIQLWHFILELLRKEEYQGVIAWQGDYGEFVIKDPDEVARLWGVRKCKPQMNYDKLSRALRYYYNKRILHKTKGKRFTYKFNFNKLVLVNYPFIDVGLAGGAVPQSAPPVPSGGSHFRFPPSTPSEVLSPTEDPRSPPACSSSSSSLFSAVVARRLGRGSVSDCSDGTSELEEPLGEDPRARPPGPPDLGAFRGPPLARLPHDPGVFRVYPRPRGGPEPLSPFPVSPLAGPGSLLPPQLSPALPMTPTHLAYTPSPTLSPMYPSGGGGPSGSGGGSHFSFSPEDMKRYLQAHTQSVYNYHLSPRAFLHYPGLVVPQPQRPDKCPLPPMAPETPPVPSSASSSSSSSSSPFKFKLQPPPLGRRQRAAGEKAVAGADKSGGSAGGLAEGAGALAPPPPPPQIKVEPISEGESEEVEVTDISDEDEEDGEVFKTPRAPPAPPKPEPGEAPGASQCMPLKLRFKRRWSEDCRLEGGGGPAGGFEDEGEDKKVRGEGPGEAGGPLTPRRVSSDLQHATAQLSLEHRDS
# Method in brief: as §1
# [12] = biological target: T7, ETV3L (Homo sapiens, UniProt Q6ZN32 1-361); conditions: protein: recombinant; tags: N-terminal GST; dsDNA, one strand shown
# T7 sequence: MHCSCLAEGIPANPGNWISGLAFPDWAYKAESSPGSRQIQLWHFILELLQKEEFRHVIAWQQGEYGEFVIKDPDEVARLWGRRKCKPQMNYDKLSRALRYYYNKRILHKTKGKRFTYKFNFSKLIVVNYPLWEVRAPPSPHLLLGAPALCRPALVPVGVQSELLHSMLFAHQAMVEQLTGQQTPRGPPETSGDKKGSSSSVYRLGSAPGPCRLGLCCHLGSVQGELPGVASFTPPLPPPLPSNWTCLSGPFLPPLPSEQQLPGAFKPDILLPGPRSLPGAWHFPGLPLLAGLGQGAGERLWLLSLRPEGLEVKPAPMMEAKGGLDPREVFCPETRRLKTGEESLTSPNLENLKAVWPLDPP
# Method in brief: as §1
# [13] = biological target: T8, ETS2 (Homo sapiens, UniProt P15036 1-469); conditions: protein: recombinant; tags: N-terminal GST; dsDNA, one strand shown
# T8 sequence: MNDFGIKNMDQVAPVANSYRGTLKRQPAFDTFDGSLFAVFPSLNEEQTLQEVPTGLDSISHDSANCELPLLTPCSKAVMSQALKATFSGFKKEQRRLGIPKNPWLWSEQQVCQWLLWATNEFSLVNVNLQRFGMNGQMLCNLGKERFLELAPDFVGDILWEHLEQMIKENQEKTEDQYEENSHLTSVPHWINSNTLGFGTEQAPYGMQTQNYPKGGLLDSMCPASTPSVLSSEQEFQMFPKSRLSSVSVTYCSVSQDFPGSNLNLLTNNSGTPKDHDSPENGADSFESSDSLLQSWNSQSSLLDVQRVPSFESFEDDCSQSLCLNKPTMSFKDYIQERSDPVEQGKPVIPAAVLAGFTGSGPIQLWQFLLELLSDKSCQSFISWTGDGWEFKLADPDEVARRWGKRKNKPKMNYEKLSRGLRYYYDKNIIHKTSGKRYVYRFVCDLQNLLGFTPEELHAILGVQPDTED
# Method in brief: as §1
# [14] = biological target: T9, SPDEF (Homo sapiens, UniProt O95238 1-335); conditions: protein: recombinant; tags: N-terminal GST; dsDNA, one strand shown
# T9 sequence: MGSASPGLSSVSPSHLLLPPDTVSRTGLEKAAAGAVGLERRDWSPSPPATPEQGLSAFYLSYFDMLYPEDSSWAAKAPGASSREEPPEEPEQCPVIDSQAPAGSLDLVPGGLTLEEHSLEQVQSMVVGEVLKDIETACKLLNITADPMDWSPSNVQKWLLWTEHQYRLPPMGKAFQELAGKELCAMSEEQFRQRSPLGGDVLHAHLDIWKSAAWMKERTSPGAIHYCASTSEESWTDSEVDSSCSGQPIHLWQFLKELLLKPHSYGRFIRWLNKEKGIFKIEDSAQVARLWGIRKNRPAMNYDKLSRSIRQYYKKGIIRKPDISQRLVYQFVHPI
# Method in brief: as §1
# [15] = biological target: T10, ETV7 (Homo sapiens, UniProt Q9Y603 1-341); conditions: protein: recombinant; tags: N-terminal GST; dsDNA, one strand shown
# T10 sequence: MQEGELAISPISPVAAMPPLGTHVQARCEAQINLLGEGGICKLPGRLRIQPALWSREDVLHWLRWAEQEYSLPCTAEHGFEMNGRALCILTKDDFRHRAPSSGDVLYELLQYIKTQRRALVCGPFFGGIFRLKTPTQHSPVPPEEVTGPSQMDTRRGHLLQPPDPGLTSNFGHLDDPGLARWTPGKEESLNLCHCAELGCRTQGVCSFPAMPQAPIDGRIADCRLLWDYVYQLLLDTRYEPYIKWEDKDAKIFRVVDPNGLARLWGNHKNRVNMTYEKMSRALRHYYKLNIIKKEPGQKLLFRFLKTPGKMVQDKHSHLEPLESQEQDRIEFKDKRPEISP
# Method in brief: as §1
# [16] = biological target: T11, ELF5 (Homo sapiens, UniProt Q9UKW6-2 1-255); conditions: protein: recombinant; tags: N-terminal GST; dsDNA, one strand shown
# T11 sequence: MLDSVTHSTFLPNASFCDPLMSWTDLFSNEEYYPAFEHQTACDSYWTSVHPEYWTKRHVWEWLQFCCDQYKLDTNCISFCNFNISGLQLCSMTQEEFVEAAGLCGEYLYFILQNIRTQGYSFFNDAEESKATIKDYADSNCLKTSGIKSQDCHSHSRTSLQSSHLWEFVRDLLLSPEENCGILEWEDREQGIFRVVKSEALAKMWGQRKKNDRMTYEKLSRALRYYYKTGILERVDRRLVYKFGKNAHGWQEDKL
# Method in brief: as §1
# [17] = biological target: T12, ETV3 (Homo sapiens, UniProt P41162-2 1-143); conditions: protein: recombinant; tags: N-terminal GST; dsDNA, one strand shown
# T12 sequence: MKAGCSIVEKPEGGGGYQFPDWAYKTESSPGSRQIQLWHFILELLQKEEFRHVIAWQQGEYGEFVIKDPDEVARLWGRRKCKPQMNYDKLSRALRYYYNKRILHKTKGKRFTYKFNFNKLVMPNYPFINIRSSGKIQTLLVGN
# Method in brief: as §1
# [18] = biological target: ETV6 (Homo sapiens, UniProt P41212 1-452); conditions: protein: recombinant; tags: N-terminal GST; dsDNA, one strand shown
# Sequence of ETV6 (P41212 whole entry): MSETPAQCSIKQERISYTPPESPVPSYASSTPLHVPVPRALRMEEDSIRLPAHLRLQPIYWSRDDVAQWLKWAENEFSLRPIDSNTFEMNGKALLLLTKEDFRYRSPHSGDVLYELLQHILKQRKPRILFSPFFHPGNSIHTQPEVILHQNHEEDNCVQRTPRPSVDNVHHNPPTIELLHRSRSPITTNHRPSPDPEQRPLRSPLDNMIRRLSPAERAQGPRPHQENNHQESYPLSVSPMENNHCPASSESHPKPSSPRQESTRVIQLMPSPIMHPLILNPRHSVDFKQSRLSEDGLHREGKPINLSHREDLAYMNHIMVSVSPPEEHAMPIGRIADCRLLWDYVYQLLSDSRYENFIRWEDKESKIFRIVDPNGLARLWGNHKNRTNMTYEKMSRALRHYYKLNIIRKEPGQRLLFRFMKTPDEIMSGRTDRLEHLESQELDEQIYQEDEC
# Method in brief: as §1
sequence,measurement,setting,value
TCACCA,binding signal,[1],"1.16 fold enrichment (6-mer frequency, TF over GST control)"
same,binding signal,[2],"1.12 fold enrichment (6-mer frequency, TF over GST control)"
same,binding signal,[3],"1.01 fold enrichment (6-mer frequency, TF over GST control)"
same,binding signal,[4],"1.19 fold enrichment (6-mer frequency, TF over GST control)"
same,binding signal,[5],"1.25 fold enrichment (6-mer frequency, TF over GST control)"
same,binding signal,[6],"1.21 fold enrichment (6-mer frequency, TF over GST control)"
same,binding signal,[7],"1.32 fold enrichment (6-mer frequency, TF over GST control)"
same,binding signal,[8],"1.39 fold enrichment (6-mer frequency, TF over GST control)"
same,binding signal,[9],"1.04 fold enrichment (6-mer frequency, TF over GST control)"
same,binding signal,[10],"1.13 fold enrichment (6-mer frequency, TF over GST control)"
same,binding signal,[11],"1.12 fold enrichment (6-mer frequency, TF over GST control)"
same,binding signal,[12],"1.16 fold enrichment (6-mer frequency, TF over GST control)"
same,binding signal,[13],"1.08 fold enrichment (6-mer frequency, TF over GST control)"
same,binding signal,[14],"1.13 fold enrichment (6-mer frequency, TF over GST control)"
same,binding signal,[15],"1.04 fold enrichment (6-mer frequency, TF over GST control)"
same,binding signal,[16],"1.07 fold enrichment (6-mer frequency, TF over GST control)"
same,binding signal,[17],"1.19 fold enrichment (6-mer frequency, TF over GST control)"
same,binding signal,[18],"1.08 fold enrichment (6-mer frequency, TF over GST control)"
